Experimental data as given in PubChem BioAssay AID651780 (The Scripps Research Institute Molecular Screening Center, 2012).
In all, about 2,400 compounds went through this assay and about 1,800 (75%) were called active. The set was probably picked from earlier hits. These entries were drawn from the full list. Unmarked numbers belong to inactive results. No stated cut-off is given here; in the data, active means inhibition above about 22%; inactive means the rest.

Experiment: calcium response inhibition in counter-screen line – cell-based, fluorescence, counter-screen for hTAAR1 antagonist project (AID 651780);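 further: CHO-Ga16 host cells stimulated with ATP at an EC80 level; 0% = agonist EC80 plus vehicle and 100% = vehicle without agonist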
Conditions: counterscreen cell line, antagonist mode, at 3 µM, active compounds read high

SMILES	inhibition
COc1ccc(S(=O)(=O)N(CC(=O)NCc2ccco2)c2ccc(F)cc2)cc1	19.3%
CC(=O)n1cc([C@H]2C=C(C(=O)N3CCOCC3)O[C@@H](OCc3ccc(CO)cc3)C2)c2ccccc21	24.4% (active)
COc1ccc(OC)c2[nH]c(=O)c(CCNC(=O)C(=O)c3c[nH]c4ccccc34)cc12	26.8% (active)
COc1ccc2[nH]c(=O)c(CN(Cc3cccnc3)S(=O)(=O)c3ccccc3F)cc2c1	34.9% (active)
COc1ccc(CCNC(=O)C(=O)NCC2OCCN2S(=O)(=O)c2ccc(OC)c(C)c2)cc1 (centres undefined)	23.7% (active)
C[C@@H]1CN([C@@H](C)CO)S(=O)(=O)c2ccc(C#Cc3cccc(F)c3)cc2O[C@H]1CN(C)S(=O)(=O)c1cn(C)cn1	38.3% (active)
Oc1ccccc1N1CCN(c2ncnc3sc(-c4ccccc4)cc23)CC1	30.2% (active)
Cc1cccc(C)c1NC(=O)CNC(=O)C1CCCC1	5.58%
CSC(=S)N/N=C/c1c[nH]c2ccccc12	19.5%
CCNS(=O)(=O)c1ccc(CCC(=O)N2CCN(c3cc(Cl)ccc3C)CC2)cc1	37.1% (active)
COc1ccc(CCNC2=C(Cl)C(=O)N(Cc3ccccc3)C2=O)cc1OC	31.3% (active)
CNC(=O)c1ccsc1NC(=O)c1ccc(S(=O)(=O)N2CCc3ccccc32)cc1	32.3% (active)
O=C(N/N=C/c1ccc(Cl)c(Cl)c1)c1ccc2nc[nH]c2c1	27.9% (active)
O=C(NCC1CCCO1)c1cc2c([nH]c3ccccc32)c(-c2ccc(F)cc2)n1 (centres undefined)	30.9% (active)
O=S(=O)(c1cccs1)N1CCCc2nc(-c3ccc(Br)cc3)ccc21	33.3% (active)
Cn1c(C(=O)NCCc2ccsc2)cc2c(=O)n(C)c3ccccc3c21	27.8% (active)
COc1ccc(N(CC(=O)N/N=C/c2cccs2)S(=O)(=O)c2ccc(OC)c(OC)c2)cc1	25.2% (active)
CC(=O)c1ccccc1OCc1ccc(C(=O)c2ccccc2)cc1	27% (active)
O=C(Nc1ccc(-c2nnc(-c3ccccc3)o2)cc1)c1ccc(Br)o1	16%
CC(C)N(Cc1ccccc1)C(=O)COC(=O)c1ccccc1SCC(=O)N1CCCC1	30.8% (active)
O=C(CN1CCCSc2ccccc21)N1CCN(S(=O)(=O)c2cccc(F)c2)CC1	19.4%
Cc1ccccc1OCC(=O)Nc1ccc(N2CCN(C(=O)C(C)C)CC2)c(Cl)c1	43.2% (active)
COc1ccc(C(=O)Oc2ccc(-c3nnco3)cc2)cc1S(=O)(=O)N1CCOCC1	25.1% (active)
CC(C)Oc1cc(F)ccc1-c1cc(C(=O)Nc2ccc(F)cc2)[nH]n1	26.3% (active)
O=C(O)c1ccc(NC(=O)c2cn(-c3ccccc3)nc2-c2ccc(Cl)cc2)cc1	36.1% (active)
O=C(COC(=O)CCCSc1nc2ccccc2[nH]1)Nc1ccc(Oc2ccccc2)cc1	39.8% (active)
CC(=O)Nc1ccc(NC(=O)COC(=O)C2CCC(C(C)(C)C)CC2)cc1 (centres undefined)	24.5% (active)
O=C(NCc1ccc2c(c1)OCO2)c1c(-c2ccsc2)sc2ccccc12	21.1%
Cc1cccc(NC(=O)c2nc[nH]c2C(=O)NCC(=O)OCc2ccccc2)c1	26% (active)
